Here are results for 83 compounds from PubChem BioAssay AID504652 (National Center for Advancing Translational Sciences (NCATS), 2011).

Molecules are shown by their SMILES. Where “and” joins values, the source holds several entries; their conditions need not be identical. Equal entries are not always repeated. The whole screen tested about 360,000 compounds, of which about 11,000 (3.1%) were called active. This is one part of a sample in which actives are shown more often than they occur. No stated cut-off is given here; in the data, active means activity change below about -30%; inactive means the rest.
On the % scale 0 is the no-effect control and ±100 the full control effect.

The target of the assay is D(1A) dopamine receptor (Homo sapiens) (UniProt P21728). Nature of the assay: Antagonist of Human D 1 Dopamine Receptor: qHTS. Conditions: HEK293 TREx D1 cells, calcium flux, dopamine EC80; at 10 µM; active compounds read low. A digest of the protocol: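 Tetracycline-induced HEK293 T-REx cells with force-coupled D1 receptor were loaded with a no-wash calcium dye. Compound was added after a 10 s baseline and read kinetically for 180 s; EC80 dopamine was then added and calcium flux followed another 180 s.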
Chain of D(1A) dopamine receptor (Homo sapiens) (P21728 whole entry, looked up): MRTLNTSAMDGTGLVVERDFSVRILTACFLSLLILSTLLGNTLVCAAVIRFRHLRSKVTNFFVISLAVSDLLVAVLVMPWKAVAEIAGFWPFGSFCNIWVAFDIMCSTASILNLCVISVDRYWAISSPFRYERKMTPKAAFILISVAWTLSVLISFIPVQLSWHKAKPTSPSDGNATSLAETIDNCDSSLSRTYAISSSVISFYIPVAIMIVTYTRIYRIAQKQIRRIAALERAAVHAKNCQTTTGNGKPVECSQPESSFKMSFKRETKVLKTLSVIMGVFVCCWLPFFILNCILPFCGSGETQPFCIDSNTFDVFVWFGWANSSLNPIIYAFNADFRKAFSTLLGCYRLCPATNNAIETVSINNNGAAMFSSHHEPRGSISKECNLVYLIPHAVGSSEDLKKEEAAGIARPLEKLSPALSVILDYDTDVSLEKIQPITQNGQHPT
`CC(C)(C)OC(=O)N1CCC(c2c(C(=O)NCCc3ccsc3)cnn2-c2ccc(F)cc2F)CC1`: the activity change, negative = inhibition was -6.33% (inactive).
Then `COc1cc2ccccc2cc1C(=O)Nc1cccc(-c2nc3ccccc3o2)c1`, with -19.2% (inactive); and `COc1cc2[nH]c(=O)n(Cc3ccc(C(=O)NC4CCN(Cc5ccccc5)CC4)cc3)c(=O)c2cc1OC`, with 8.55% (inactive).
Then `CCOc1ccccc1N(C)C(=O)c1cc2c(s1)-c1ccccc1OC2`, with 7.49% (inactive).
Turning to `Cc1cc2c(s1)c1cnn(Cc3cc(F)c(Cl)cc3Cl)c(=O)c1n2C`, the activity change, negative = inhibition was 3.83% (inactive).
Regarding `CCNC(=O)CC1C(=O)N(c2ccc(F)cc2)C(=O)N1Cc1ccc(C)cc1` (stereo not drawn), the activity change, negative = inhibition was -4.84% (inactive).
As for `COc1cccc(NC(=O)CN(C)C(=O)/C=C/c2cc(OC)ccc2OC)c1`, the figure is 24.2% (inactive); as for `COc1cc(CNC(=O)c2cc3n(n2)CCCN(Cc2cccc(F)c2)C3=O)cc(OC)c1OC`, -15.1% (inactive).
Then `CC(C)C[C@H](NC(=O)C1CC(=O)N(c2ccc3c(c2)OCCO3)C1)C(=O)NC1CCCC1` (stereo partly drawn), with -44.1% (active); and `Cc1ccc(N=C2NC(=O)/C(=C/C=C/c3ccco3)S2)cc1C`, with -15.5% (inactive); and `CCOc1ccc(S(=O)(=O)N2CCCCCC2)c2ccccc12`, with 1.18% (inactive).
As for `CCOC(=O)c1ccc(NC(=O)CSc2nc3c([nH]c4ccccc43)c(=O)n2C)cc1`, the figure is -5.11% (inactive); as for `Cc1ccc(C)c(N2CCN(CCCNC(=O)Nc3ccc(Cl)cc3)CC2)c1`, -58.4% (active); as for `CCOc1ccccc1NC(=O)Cn1c(=O)n(-c2cccc(C)c2)c(=O)c2c1c1cc(OC)ccc1n2C`, 9% (inactive).
For `CC1Sc2ccc(S(=O)(=O)CCC(=O)NCc3ccccc3Cl)cc2NC1=O` (stereo not drawn), the activity change, negative = inhibition is -9.63% (inactive).
Then `CCOC(=O)c1nnn2c1nc(N1CCN(c3ccccc3)CC1)c1ccccc12`, with -35.4% (active); and `Cc1cccc(NC(=O)CSc2nnc(CNC(=O)c3cccc(C)c3)n2-c2ccccc2)c1`, with -12.8% (inactive); and `COc1cccc(CN(C)CC(=O)NCc2ccccc2Cl)c1OC`, with -23.2% (inactive).
Then `COc1ccc(S(=O)(=O)N2CCN(c3ccc(F)cc3)CC2)cc1-c1noc(C)n1`, with -9.63% (inactive); and `Cc1c(C)n(Cc2ccc(Cl)cc2)c2ccc(C(=O)NCCCN3CCOCC3)cc12`, with -28% (inactive).
Consider `Cc1cccc(C(=O)N2c3nc(-c4ccco4)nn3C3(CCCCC3)[C@@H]3CCCC[C@@H]32)c1`, for which the activity change, negative = inhibition is 4.44% (inactive).
Then `COc1ccc2c(c1)Cc1sc(NC(=O)c3ccccc3Br)nc1-2`, with 6.21% (inactive); and `CCOc1ccc(NC(=O)CCC(=O)N2CC(C)Oc3ccc(C)cc32)cc1` (stereo not drawn), with -0.916% (inactive).
As for `O=[N+]([O-])c1ccccc1Nc1ccc(O)cc1`, the figure is 5.4% (inactive).
With `COc1cc(OC)c(C2C=C(C(=O)O)Nc3ncnn32)cc1OC` (stereo not drawn), the activity change, negative = inhibition was 4.4% (inactive).
For `CCOC(=O)C1CCCN(C(=O)c2ccc(C)c(S(=O)(=O)N3CCCCC3)c2)C1` (stereo not drawn), the activity change, negative = inhibition was -1.15% (inactive).
Then `CCOc1ccc(C(NC(=O)c2cc(OC)c(OC)c(OC)c2)c2cc(Cl)c3cccnc3c2O)cc1` (stereo not drawn), with 1.85% (inactive).
For the compound `COc1ccc(C(=O)NC(C)CCc2ccccc2)c(OC)c1` (stereo not drawn), the activity change, negative = inhibition was -36.3% (active).
Then `CCc1ccc(CNC(=O)c2ccc(CS(=O)c3ccc(Br)cc3)o2)cc1` (stereo not drawn), with 6.94% (inactive); and `O=C(Nc1cccc(Cl)c1)Nc1ccccc1NS(=O)(=O)c1cccs1`, with -42.1% (active).
As for `COc1ccc(CNC(=O)C2CC(c3ccc(C(F)(F)F)cc3)=NO2)cc1` (stereo not drawn), the figure is -1.82% (inactive); as for `Cc1ccc(C(=O)Nc2sc(Cc3ccc4c(c3)OCO4)c(C)c2C(N)=O)cc1`, 17.9% (inactive).
Then `Cc1ccsc1/C=N/n1c(=S)[nH]nc(C)c1=O`, with 0.744% (inactive); and `COc1cc(C(CC(=O)NCCC(C)C)N2Cc3ccccc3C2=O)cc(OC)c1OC` (stereo not drawn), with -5.18% (inactive).
Take `CN(C)CCCn1c(=O)n(Cc2ccccc2)c(=O)c2c3c(sc21)CCCCC3`: the activity change, negative = inhibition is 3.11% (inactive).
Then `CCOc1ccc(-c2cc3c(=O)n(CC(=O)NCc4ccc(OC)cc4)ccn3n2)cc1`, with 8.73% (inactive).
Then `CCOC(=O)c1ccc(N2C(=O)c3n[nH]c(C)c3C2c2ccc(O)c(OC)c2)cc1` (stereo not drawn), with -4.29% (inactive).
Then `COc1ccc(CCNC(=O)c2ccc(-n3c(C)cc4c3CCCC4)cc2)cc1OC`, with -15.3% (inactive); and `O=Cc1c(N2CCN(c3cccc(Cl)c3)CC2)nc2ccccn2c1=O`, with -43.5% (active).
On to `Cc1ccc(-c2ccc(CCC(=O)O)n2-c2ccc(C(N)=O)cc2)cc1`, for which the activity change, negative = inhibition is -5.89% (inactive).
Then `Cc1ccccc1CN1C(=O)c2ccccc2Sc2ccc(C(=O)NCCCN3CCOCC3)cc21`, with -9.56% (inactive) and -12% (inactive); and `CCOC(=O)CC1COCCN1C(=O)c1cc(COc2ccc(F)c(F)c2)on1` (stereo not drawn), with -41% (active); and `Cc1cc(Cl)c(S(=O)(=O)N(C)C)cc1OCC(N)=O`, with 5.54% (inactive).
With `O=[N+]([O-])/C=C/c1ccc2c(ccn2Cc2ccccc2)c1`, the activity change, negative = inhibition is -37.9% (active).
As for `O=[N+]([O-])c1ccc(N2CCN(c3ccc(O)cc3)CC2)c(Cl)c1`, the activity change, negative = inhibition is -19% (inactive).
As for `c1ccc(C2CNCc3c2ccc2ccccc32)cc1` (stereo not drawn), the figure is -39.2% (active).
As for `Cc1ccc(Cl)cc1N1CCN(S(=O)(=O)c2cc3[nH]c(=O)c(=O)[nH]c3cc2C)CC1`, the figure is 1.65% (inactive); as for `O=C(Cn1c(-c2ccc(Cl)cc2)noc1=O)N1CCN(c2ccccc2F)CC1`, -13.7% (inactive).
With `CCc1ccc(Nc2nn3c(=O)c4cc5c(cc4nc3s2)OCO5)cc1`, the activity change, negative = inhibition was 7.15% (inactive).
As for `Cc1cc(/C=C2\SC(=Nc3ccc(N4CCOCC4)cc3)N(C)C2=O)c(C)n1-c1cccnc1`, the figure is -38% (active); as for `COc1ccccc1CNC(=O)CCn1c(=O)c2ccccc2n(CC(=O)Nc2ccc(Br)cc2F)c1=O`, 0.197% (inactive); as for `CC1CCCCN1Cc1c(O)ccc2c(=O)c(-c3cccc(Cl)c3)c(C(F)(F)F)oc12` (stereo not drawn), 8.91% (inactive).
As for `CCOC(=O)c1c(NC(=O)c2cc(CC)on2)sc(C(C)=O)c1C`, the figure is -23.3% (inactive); as for `COc1ccc(C(CCN(Cc2ccc(OC)c(OC)c2)C(=O)CCl)c2ccccc2)cc1` (stereo not drawn), 0.248% (inactive).
Then `O=C(NCCCNc1ccc([N+](=O)[O-])cc1Cl)c1ccccc1F`, with -30.1% (active); and `O=S(=O)(Oc1ccccc1C(=S)N1CCOCC1)c1ccc(Cl)cc1`, with -1.41% (inactive).
In the case of `Nc1ncc(S(=O)(=O)Nc2ccc(OC(F)(F)F)cc2)cn1`, the activity change, negative = inhibition is 18% (inactive).
Take `CNC(=O)c1ccc(-c2nc(CN3CCc4ccccc43)c(C)o2)cc1`: the activity change, negative = inhibition is 6.56% (inactive).
As for `COc1ccc(S(=O)(=O)N2CCC(C(=O)OCC(=O)c3ccccc3)CC2)cc1[N+](=O)[O-]`, the figure is -3.94% (inactive); as for `CCn1cc2nc(SCc3ccccc3Cl)n(CCc3ccccc3)c(=O)c2n1`, 19.6% (inactive); as for `COc1ccccc1NC(=O)CN1C(=O)c2ccccc2Sc2ccc(C(=O)N3CCCC3)cc21`, 9.27% (inactive).
Then `Cc1cccc(N2CCN(C(=O)c3ccc(Nc4nc5ccccc5n5nnnc45)cc3)CC2)c1C`, with -6.91% (inactive).
As for `COc1cc(C(CCN2CCN(c3ccccc3)CC2)c2c(OC)cc(OC)c3ccc(=O)oc23)cc(OC)c1OC` (stereo not drawn), the figure is -74% (active).
With `O=C(Nc1ccc2nc(SCCOc3ccccc3)sc2c1)c1ccco1`, the activity change, negative = inhibition is -3.21% (inactive).
Consider `CC(=O)c1cccc(NC(=O)c2nc(-c3ccccc3)n(-c3cccc(C)c3)n2)c1`, for which the activity change, negative = inhibition is -15.7% (inactive).
Regarding `COc1ccc(NC(=O)CCN2CCN(CCO)CC2)cc1`, the activity change, negative = inhibition is -14% (inactive).
Then `CC(C)Cn1c(-c2ccc(S(=O)(=O)N3CCOCC3)cc2)csc1=Nc1cc(Cl)ccc1Cl`, with -0.499% (inactive); and `CCn1cc(CN2CCC(C(=O)Nc3cccc(-c4cccc(Cl)c4)c3)CC2)cn1`, with -38.6% (active).
Then `O=C(CNC(=O)c1ccc(Cl)cc1Cl)OC(C(=O)Nc1cc(C(F)(F)F)ccc1Cl)c1ccccc1` (stereo not drawn), with 6.17% (inactive).
Regarding `COc1ccc(NC(=O)C(c2ccccc2)N2Cc3ccccc3C2=O)cc1` (stereo not drawn), the activity change, negative = inhibition is -6.94% (inactive).
Then `CC(=O)N1c2ccc(S(=O)(=O)N3CCC(C(=O)N4CCN(c5ccccc5)CC4)CC3)cc2CC1C` (stereo not drawn), with -7.84% (inactive); and `Cn1cc(CNC(=O)c2ccc(OC3CCN(Cc4ccccn4)CC3)cc2)cn1`, with -41.2% (active).
Then `CN(C)c1ccc(C=NCCc2ccc(S(N)(=O)=O)cc2)cc1`, with 0.508% (inactive).
As to `C/C(N)=C(/C#N)C(=O)COC(=O)C1=NN(c2ccccc2)C(=O)CC1`, the activity change, negative = inhibition is -6.72% (inactive).
As for `CCC(=O)N1CCc2cc(Br)cc(S(=O)(=O)CCC(=O)N3CCN(c4ccc(F)cc4)CC3)c21`, the figure is -13.8% (inactive).
Then `CCOc1ccc(N(CC(=O)NC2CCCCCC2)S(=O)(=O)c2c(C)[nH]c(=O)[nH]c2=O)cc1`, with 7.77% (inactive).
On to `CC(=O)N1CCCc2cc(S(=O)(=O)Nc3ccc(Cl)cc3F)ccc21`, for which the activity change, negative = inhibition is -13.2% (inactive).
Then `OCCC1CN(Cc2cccc(O)c2)CCN1CCc1ccccc1` (stereo not drawn), with -42.3% (active); and `COc1cc(NS(=O)(=O)c2ccc(NC(=S)NC(=O)c3ccc(Br)cc3)cc2)ncn1`, with -8.88% (inactive).
As for `O=C1CSc2ccc(S(=O)(=O)NCc3ccccc3)cc2N1`, the figure is -44.7% (active); as for `Nc1ccc(C(=O)N2CCN(S(=O)(=O)c3ccc(Cl)cc3)CC2)cc1[N+](=O)[O-]`, -1.4% (inactive); as for `O=C(Nc1ccc(OC(F)(F)F)cc1)C1CCCN(S(=O)(=O)c2ccc(Br)s2)C1` (stereo not drawn), -19.1% (inactive).
As for `Cc1ccc(-n2c(=O)c3cccnc3n2CC(=O)NCc2ccc(F)cc2)cc1C`, the figure is 4.39% (inactive).
